Results on 38 molecules are retold here after PubChem BioAssay (NCATS).

Several values for one entry are separate records, joined by “and”; a condition that tells them apart may be missing. Identical values can stand only once. Unmarked numbers belong to inactive results. Inconclusive results are not listed. Activity calls are given as the source filed them. Unless noted, calls come from the whole dose curve; as a rule, active = well fitted curve in the direction sought with a large enough effect; inconclusive = small, poorly fitted or top-dose-only effect, or another doubt; inactive = no such curve, though single readings can be large; an effect the other way counts as inactive or inconclusive.

A short description of assay [1]: S16 Schwann cell PMP22 intronic element beta-lactamase assay (AID 624044; calls by dose curve;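 note: 0% = DMSO and -100% = potassium clavulanate positive control; nearly all actives have a fitted effect of over 15% in size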). To be noted: S16 rat Schwann cells, PMP22 element beta-lactamase FRET, 24 h; series mostly up to 38.3 µM. In outline:
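Beta-lactamase reporter under a PMP22 intronic regulatory element in stable S16 rat Schwann cells; 24 h compound exposure. 460 nm blue signal normalized between DMSO (0%) and potassium clavulanate, with 535 nm FRET tracking viability; curves classed by r2 and response.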

The nature of assay [2]: S16 Schwann cell PMP22 intronic element firefly luciferase assay (AID 624032). Note: nearly all actives have a fitted effect of over 30% in size. Note: potency is the fitted concentration of half-maximal effect. To be noted: S16 rat Schwann cells, PMP22 element FLuc, 24 h; series mostly up to 57.5 µM. In outline:
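Rat S16 Schwann cells stably carrying a PMP22 intronic element-driven Fluc reporter were seeded overnight, then exposed to compounds for 24 h at 37 °C. Luminescence was normalized to PTC124 (positive control) and DMSO (0% activity).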

Assay [3] is described as follows: qHTS assay for small molecule activators of the p53 signaling pathway (AID 651743; active = well fitted activation curve with a large enough effect in the signal ratio, not every such curve was filed as active; the % refers to the signal ratio; note: % of control where 0% means no effect). To be noted: HCT-116 p53RE-bla, beta-lactamase FRET ratio, 16 h; activation: hits give high values. In outline: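 Agonist-mode quantitative HTS in HCT-116 cells carrying a p53-response-element beta-lactamase reporter; 16 h compound treatment at 37 C, then FRET substrate loading for 2 h at room temperature and fluorescence read.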

Assay [4] is described as follows: qHTS assay for small molecule activators of the nuclear factor-kappa B (NF-kB) signaling pathway (AID 651749; active = well fitted activation curve with a large enough effect in the signal ratio; the % refers to the signal ratio; note: % of control where 0% means no effect). The conditions noted are these: NF-kB-bla ME-180 cells, beta-lactamase FRET ratio, 16 h; hits give high values. A digest of the protocol: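 Human ME-180 cervical cells with an NF-kB-bla construct; compounds added via 23 nL pin transfer, DMSO as vehicle; incubation 16 hr. Reporter activity measured by FRET disruption.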

The target in assay [5] is Glutaminase kidney isoform, mitochondrial (Homo sapiens) (UniProt O94925). Briefly: qHTS for Inhibitors of Glutaminase (GLS): LOPAC Validation (AID 624146). Note: nearly all actives have a fitted effect of over 60% in size. Note: potency is the fitted concentration of half-maximal effect. The conditions noted are these: glutaminase enzyme activity inhibition; series mostly up to 46.1 µM. In outline:
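Assay buffer: 45 mM KH2PO4 pH 8.2, 0.02% Tween-20. hKGA acts on L-glutamine (1 mM solution added); product glutamate is reported by an oxidase/peroxidase Amplex Red coupling, with fluorescence taken at baseline and 30 min.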
On the technique in general: qHTS replaces the single test concentration by a dilution series.

Assay [6] in a line: qHTS of Trypanosoma Brucei Inhibitors: LOPAC Validation (AID 624147). Note: potency is the fitted concentration of half-maximal effect. To be noted: purified enzyme assay, luminescence, 45 min; series mostly up to 57.5 µM. In outline: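 Activity of T. brucei pyruvate kinase was followed by Kinase-Glo Plus luminescence after the enzyme reacted 45 min at room temperature with 130 uM ADP (final) and substrate. Test compounds were added before ADP at multiple concentrations.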

Assay [7] addresses Glucagon-like peptide 1 receptor (Homo sapiens) (UniProt P43220). Briefly: qHTS of GLP-1 Receptor Agonists: LOPAC Validation (AID 624148).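 Note: 0% is about no effect; higher luminescence signal means agonism.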 The conditions noted are these: GLP-1R agonist cell assay; series mostly up to 46.1 µM. A digest of the protocol: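 HEK293 cells stably co-expressing a cAMP-responsive luciferase reporter and a hypersensitive GLP-1R were plated 12 h at 37 °C and exposed to compounds for 4-6 hr at 37 °C, 5% CO2. Luminescence was read 12 min after adding detection reagent.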

A short description of assay [8]: HTS Assay for Allosteric Antagonists of the Human D2 Dopamine Receptor: Hit Validation in HTRF (AID 624455).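 Note: stable D1 dopamine receptor cell line scored for blocking the D1 response; % is set by controls: 0 for no effect and ±100 for the full control effect.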 To be noted: Cells stably expressing D1 dopamine receptor, inhibition mode; series mostly up to 46.1 µM. In outline:
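Inhibition of the D1-mediated response is measured by HTRF in cells that stably express the D1 dopamine receptor. Compounds reaching this step are hits from calcium-flux antagonism testing at EC80 dopamine in inducible Hek293 Trex D2 cells.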

Assay [9] is described as follows: qHTS assay for small molecule agonists of the antioxidant response element (ARE) signaling pathway (AID 651741; active = well fitted activation curve with a large enough effect in the signal ratio; the % refers to the signal ratio; note: % of control where 0% means no effect). The conditions noted are these: HepG2 ARE-bla reporter, beta-lactamase FRET ratio, 16 h; series mostly up to 96 µM. In outline: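 Reporter: beta-lactamase under ARE, stably in HepG2. Exposure: 16 h, 37 C, compounds delivered in DMSO by pin tool after 5 h cell preincubation. Readout: FRET substrate fluorescence after 2 h at RT.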

Assay [10] is described as follows: qHTS of Nrf2 Activators: LOPAC Validation (AID 624149). Note: 0% is about no effect. To be noted: Nrf2/ARE reporter cell assay; series mostly up to 46.1 µM. A digest of the protocol:
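Cells (AREc32_Fluc) are plated at 1000 per well in OPTI-MEM containing 5% FBS and left overnight. Compounds are pinned in and incubated 24 hr at 37 deg C, and firefly luciferase is detected with Steady-Glo.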

Glutaminase kidney isoform, mitochondrial (Homo sapiens), sequence (O94925 whole entry, looked up, canonical isoform): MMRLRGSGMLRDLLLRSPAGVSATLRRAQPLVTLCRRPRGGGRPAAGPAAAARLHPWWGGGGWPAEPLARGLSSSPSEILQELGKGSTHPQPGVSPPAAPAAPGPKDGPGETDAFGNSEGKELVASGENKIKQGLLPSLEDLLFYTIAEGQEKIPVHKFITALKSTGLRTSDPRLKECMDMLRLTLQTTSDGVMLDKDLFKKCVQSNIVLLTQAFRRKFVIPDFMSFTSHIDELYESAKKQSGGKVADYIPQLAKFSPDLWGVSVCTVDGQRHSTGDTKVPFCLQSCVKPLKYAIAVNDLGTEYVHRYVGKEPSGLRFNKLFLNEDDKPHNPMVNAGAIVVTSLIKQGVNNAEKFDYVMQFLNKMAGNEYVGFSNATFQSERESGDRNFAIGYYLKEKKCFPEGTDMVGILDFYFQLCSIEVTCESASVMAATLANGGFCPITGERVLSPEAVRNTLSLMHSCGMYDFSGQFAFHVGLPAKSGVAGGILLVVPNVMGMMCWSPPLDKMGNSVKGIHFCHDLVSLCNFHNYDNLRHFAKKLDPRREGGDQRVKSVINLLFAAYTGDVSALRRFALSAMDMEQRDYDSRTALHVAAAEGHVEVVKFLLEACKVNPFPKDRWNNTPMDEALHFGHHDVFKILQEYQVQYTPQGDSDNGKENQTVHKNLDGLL
Glucagon-like peptide 1 receptor (Homo sapiens), sequence (P43220 whole entry, looked up): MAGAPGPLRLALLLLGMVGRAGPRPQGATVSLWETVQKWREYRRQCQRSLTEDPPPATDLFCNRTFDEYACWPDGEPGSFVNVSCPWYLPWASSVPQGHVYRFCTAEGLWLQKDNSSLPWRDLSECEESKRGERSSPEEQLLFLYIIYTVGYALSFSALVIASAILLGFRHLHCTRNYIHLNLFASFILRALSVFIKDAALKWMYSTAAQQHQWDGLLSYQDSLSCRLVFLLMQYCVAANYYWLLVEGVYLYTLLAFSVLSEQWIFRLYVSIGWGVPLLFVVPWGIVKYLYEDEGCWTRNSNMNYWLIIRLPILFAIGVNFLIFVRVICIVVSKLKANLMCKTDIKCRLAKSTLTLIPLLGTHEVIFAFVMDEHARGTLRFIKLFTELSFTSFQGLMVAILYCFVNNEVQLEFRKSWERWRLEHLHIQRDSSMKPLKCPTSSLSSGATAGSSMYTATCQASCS

`O=P(O)(O)C(Cl)(Cl)P(=O)(O)O`: the Potency entry in assay [1] was “inactive”.

`CNC(=O)OCC[N+](C)(C)C`: the Potency result in [2] and in assay [1] was “inactive” each time.

In the case of `ClCC1CO1` (stereo unspecified), the Potency result in assay [2] and in assay [1] was “inactive” throughout. Moreover, the activation in assay [3] was -3.68%; in [4], 0.581%.

`CN1C2CCC1CC(OC(c1ccccc1)c1ccc(Cl)cc1)C2` (stereo unspecified): the Potency in [2] is 25.6 µM (active). Also, in assay [1], the Potency entry is “inactive”.

For the molecule `O=c1c2ccccc2[se]n1-c1ccccc1`, the Potency is 28.7 µM (active) in assay [2], 2.82 µM (active) in assay [5] and 19 µM (active) in assay [6]. For the same molecule, the Potency entry in [1] and in assay [8] was “inactive” throughout. In assay [7], the result was inactive.

For `CC(=O)O[C@H]1CC[C@H]2[C@@H]3CCC4=CC(=O)CCC4=C3C=C[C@]12C`, the Potency in assay [2] was 8.09 µM (active). Further, the Potency entry in [1] is “inactive”.

Take `CCON=O`: the Potency result in assay [2] and in assay [1] was “inactive” in each case.

Turning to `Cn1sc(Cl)cc1=O`, the Potency result in assay [2] and in [1] was “inactive” each time.

Regarding `CCNC(C)Cc1cccc(C(F)(F)F)c1` (stereo unspecified), the Potency result in assay [2] and in assay [1] was “inactive” each time.

In the case of `O=C(NCNC(=O)NC1C(=O)NC(=O)N1CO)NC1C(=O)NC(=O)N1CO` (stereo unspecified), the Potency result in assay [2], in [1] and in [9] was “inactive” in each case. Further, the activation in assay [3] was -1.04%.

As for `O=C(O)C(Cl)(Cl)Cl`, the Potency entry in assay [2], in [1] and in assay [9] was “inactive” each time. Further, the activation in [3] is 0.586% and -1.1%.

Regarding `O=Cc1ccco1`, the Potency entry in assay [2], in assay [1] and in assay [9] was “inactive” in each case. Moreover, the activation in [3] is -1.55%; in assay [4], -0.614%.

As to `C[C@@H](Cc1ccccc1)NCCC(c1ccccc1)c1ccccc1`, the Potency entry in assay [2] and in [1] was “inactive” each time.

With `CCC1C(C)=NN=C(c2ccc(OC)c(OC)c2)c2cc(OC)c(OC)cc21` (stereo unspecified), the Potency in [2] is 7.21 µM (active). The Potency entry in assay [1] was “inactive”.

`CCC(C)(S(=O)(=O)CC)S(=O)(=O)CC`: the Potency entry in assay [2] and in [1] was “inactive” in each case.

Turning to `O=S(=O)(O)c1cc(O)ccc1O`, the Potency entry in [2] and in assay [1] was “inactive” throughout.

Regarding `CC(C)(C)c1cc(O)ccc1O`, the Potency in assay [2] is 7.21 µM (active) and 28.7 µM (active). The Potency result in assay [1] is “inactive”. The activation is -3.68% and -3.53% and -5.7% in [3]; -2.1% and -2.15% and -3.27% in [4].

With `CC(N)Cc1ccc(O)cc1` (stereo unspecified), the Potency in assay [2] is 9.07 µM (active). Also, in assay [1], the Potency result was “inactive”.

Regarding `O=C/C=C/c1ccccc1`, the Potency entry in [2] and in assay [1] was “inactive” each time. The activation was -1.3% and 1.6% in assay [3]; -1.46% and -0.692% in assay [4].

Take `CN1CCCC(=C(c2cccs2)c2cccs2)C1`: the Potency entry in [2] and in assay [1] was “inactive” throughout.

`FC(F)OC(F)(F)C(F)Cl` (stereo unspecified): the Potency result in [2] and in [1] was “inactive” throughout.

Consider `c1ccc2cc(CC3=NCCN3)ccc2c1`, for which the Potency entry in assay [2], in [1], in assay [5], in assay [6], in assay [10] and in assay [8] was “inactive” in each case. In assay [7], the call was inactive.

In the case of `CCCC(=O)OC(C(Cl)(Cl)Cl)P(=O)(OC)OC` (stereo unspecified), the Potency entry in assay [2] and in assay [1] was “inactive” throughout.

Turning to `ClC1C(Cl)C(Cl)C(Cl)C(Cl)C1Cl` (stereo unspecified), the Potency entry in assay [2], in assay [1] and in assay [9] was “inactive” each time. Also, the figures for the activation in assay [3] and in [4] were -1.74% [middle of 4 runs] and -1.15% [middle of 4 runs], respectively.

Take `COc1ccc(OC)c(C(O)C(C)N)c1` (stereo unspecified): the Potency result in assay [2], in assay [5], in assay [6] and in assay [10] was “inactive” in each case. For the same molecule, the molecule was classed as inactive in assay [7].

Take `S=C=S`: the Potency entry in assay [2], in [1] and in [9] was “inactive” each time. Besides, the activation in assay [3] was -0.789%; in assay [4], -0.146%.

As for `O=c1[nH]c(=O)n(Cl)c(=O)n1Cl`, the Potency result in assay [2], in [1] and in assay [9] was “inactive” each time.

On to `O=C(CCl)c1ccc(Oc2ccc(C(=O)CCl)cc2)cc1`, for which the Potency entry in assay [2] and in assay [1] was “inactive” in each case.

Consider `C[N+]1(C)C2CCC1CC(OC(=O)c1c[nH]c3ccccc13)C2` (stereo unspecified), for which the Potency result in assay [2], in assay [1], in assay [5], in assay [6], in assay [10] and in assay [8] was “inactive” in each case. Besides, the outcome in assay [7] was inactive.

For `CCCCCl`, the Potency entry in [2], in assay [1] and in [9] was “inactive” in each case. The activation in assay [3] was -4.24%.

Regarding `CCC1(C)CC(=O)NC(=O)C1`, the Potency entry in assay [2] and in assay [1] was “inactive” in each case.

`CCC(N)Cc1c[nH]c2ccccc12` (stereo unspecified): the Potency entry in assay [2] and in assay [1] was “inactive” each time.

For `CNC(C)C(O)c1ccc(O)cc1` (stereo unspecified), in assay [2], the Potency was 2.28 µM (active). For the same molecule, the Potency result in assay [1] was “inactive”.

`ClC(Cl)(Cl)Cl`: the Potency entry in assay [2], in assay [1] and in assay [9] was “inactive” in each case. For the same molecule, the activation in [3] is -0.523% and 1.98%; in [4] it was 2.09% and -0.921%.

`O=C(NC(=O)c1c(F)cccc1F)Nc1ccc(Cl)c(Oc2ncc(C(F)(F)F)cc2Cl)c1`: the Potency entry in [2] and in assay [1] was “inactive” each time.

For `CCCCCCCCOC(=O)c1ccccc1C(=O)OCCCCCCCC`, the Potency entry in assay [2], in assay [1] and in [9] was “inactive” throughout. Further, the activation in assay [3] was 1.9% and -2.06%; in [4], -1.07% and -0.62%.

For the molecule `Cc1sc2ccccc2c1CC1=NCCN1`, the Potency result in assay [2], in assay [1], in assay [5], in [6], in assay [10] and in [8] was “inactive” throughout. Moreover, the result in assay [7] was inactive.

For the molecule `O=C1CCO1`, the Potency entry in [2] and in assay [1] was “inactive” each time. Also, the activation in assay [4] was -0.561%.
